# Data from PubChem BioAssay AID504660 (National Center for Advancing Translational Sciences (NCATS), 2011).
# The campaign covered roughly 360,000 compounds. About 3,700 (1%) were called active. What follows is part of a selection rich in actives, with near analogues and random picks from the rest. Unmarked numbers belong to inactive results. No stated cut-off is given here; in the data, active means activation above about 30%; inactive means the rest.
# Target: D(1A) dopamine receptor (Homo sapiens) (UniProt P21728)
# Assay: Allosteric Agonists of the Human D1 Dopamine Receptor: qHTS; further: 0% is about no effect
# Conditions: HEK293 T-REx D1 cells, calcium flux, agonist mode; at 2 µM; active compounds read high
# Procedure, shortened: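 Tetracycline-induced HEK293 TREx D1 cells, force-coupled to calcium signalling, were dye-loaded with a no-wash calcium kit. Compound was pin-added after a 10 s baseline. Fluorescence was read kinetically at 1 cycle/s for 180 s, with calcium rises flagged as agonism.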
# Sequence of D(1A) dopamine receptor (Homo sapiens) (P21728 whole entry, looked up): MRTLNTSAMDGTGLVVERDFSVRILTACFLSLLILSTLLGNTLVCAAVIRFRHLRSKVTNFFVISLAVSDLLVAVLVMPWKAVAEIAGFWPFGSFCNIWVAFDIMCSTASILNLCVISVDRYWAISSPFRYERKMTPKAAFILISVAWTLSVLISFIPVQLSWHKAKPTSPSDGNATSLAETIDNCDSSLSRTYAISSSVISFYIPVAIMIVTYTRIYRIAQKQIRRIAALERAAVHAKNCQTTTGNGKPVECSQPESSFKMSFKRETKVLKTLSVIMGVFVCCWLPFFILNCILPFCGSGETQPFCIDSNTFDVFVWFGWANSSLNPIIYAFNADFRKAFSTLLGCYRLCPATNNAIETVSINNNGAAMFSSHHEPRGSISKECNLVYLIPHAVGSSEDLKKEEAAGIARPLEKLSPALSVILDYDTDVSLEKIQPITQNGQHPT
row,SMILES,activation
1,Cc1ccc(C(=O)NC2CCN(C#N)CC2)cc1,-0.099%
2,COc1cc(CNCCSc2nnnn2C)ccc1OCc1ccc(Cl)cc1Cl,48.2% (active)
3,Cc1ccc(-c2cc(C(F)(F)F)c(C#N)c(SCC(=O)Nc3ccccc3)n2)cc1,76.6% (active)
4,CCn1c2ccccc2c2cc(CN3CCN(Cc4cccc(Cl)c4)CC3)ccc21,2.19%
5,CCNC(=O)CC1C(=O)N(c2ccc(F)cc2)C(=O)N1Cc1ccc(C)cc1 (centres undefined),-1.09%
6,COc1ccc(C(=O)CN2C(=O)NC(C)(c3ccc(C)cc3)C2=O)cc1OC (centres undefined),26.6%
7,O=C(COC(=O)c1c2c(nc3ccccc13)CCCC2)c1ccc(Br)s1,8.91%
8,O=C(Nc1ccc2nc(SCC(=O)N3CCCc4ccccc43)sc2c1)c1ccc(F)cc1,5.54%
9,COc1ccc(-n2c(C)nc3c(cnn3-c3ccc(F)cc3)c2=O)cc1,9.13%
10,O=C(NCCN1C(=O)S/C(=C\c2cccnc2)C1=O)c1ccc(S(=O)(=O)N2CCCC2)cc1,1.07%
11,CSc1ncc(Cl)c(C(=O)Nc2ccc(S(=O)(=O)N3CCCC(C)C3)cc2)n1 (centres undefined),3.25%
12,CC(=O)c1c(C)[nH]c(C(=O)COC(=O)c2cccc(S(=O)(=O)N(C)c3ccccc3)c2)c1C,31.9% (active)
13,CCOC(=O)c1oc2ccc(S(=O)(=O)n3nc(-c4ccccc4OC)cc3N)cc2c1C,4.93%
14,CCCN1CN=C(NS(=O)(=O)c2ccc(NC(C)=O)cc2)NC1,-0.217%
15,Cc1cc(C)c2oc(-c3cccc(NC(=O)c4cccc(F)c4)c3C)nc2c1,1.24%
16,CCOC(=O)N1CCc2c(sc(NCc3cccc(F)c3)c2C(=O)Nc2ccccc2OCC)C1,-1.06%
17,Cc1cccc(OCC(O)Cn2c(=N)n(CCN3CCOCC3)c3ccccc32)c1 (centres undefined),0.333%
18,CCOc1ccc(N(CC)S(=O)(=O)N2CCCC(C(=O)NCc3ccc(SC)cc3)C2)cc1 (centres undefined),15.3%
19,O=C(Nc1cccc(-c2cccc(Cl)c2)c1)C1CCN(C2CCC2)CC1,33.2% (active)
20,Cc1ccc(N2CC(NC(=O)Cc3cccs3)CC2=O)cc1 (centres undefined),-0.478%
21,CCOC(=O)c1cc2c(=O)n3ccccc3nc2n(CC2CCCO2)c1=NC(=O)c1ccc(C(C)(C)C)cc1 (centres undefined),2.73%
22,O=C(NNC(=S)NC(=O)c1cn(-c2ccccc2)nc1-c1ccccc1)c1ccncc1,6.27%
23,C/C(=N\NC(=O)CNC(=O)C(c1ccccc1)c1ccccc1)c1ccc(C)cc1,0.588%

row,SMILES,activation
1,COc1ccccc1C(=O)Nc1c(C(=O)N(C)Cc2ccccc2)sc2nc(C)c(Cl)c(C)c12,1.11%
2,O=C(NCCCN1CCOCC1)c1ccc2c(c1)N(Cc1cccc(F)c1)C(=O)c1ccccc1S2,37.5% (active)
3,COc1cc(/C=C(\C#N)c2nc3c(s2)CC(C)CC3)ccc1O (centres undefined),35.8% (active)
4,COc1cccc(CNCCSc2nnnn2C)c1OCc1ccccc1Cl,4.2%
5,c1ccc(C2CNCc3c2ccc2ccccc32)cc1 (centres undefined),45.9% (active)
6,C=CCn1c(=N)n(CC(O)COc2ccc(OC)cc2)c2ccccc21 (centres undefined),40.4% (active)
7,CCOC(=O)c1c(C)oc2nc(C)nc(N(CC(C)C)CC(C)C)c12,5.8%
8,Cc1ccccc1CNC(=O)C1CCCN(S(=O)(=O)N(C)c2ccc(F)cc2)C1 (centres undefined),2.76%
9,CCc1c(C)sc(NC(=O)c2cccs2)c1C(N)=O,0.933%
10,CN(C)CCCNC(=O)/C=C/c1ccc(OCc2c(F)cccc2Cl)cc1,20.4%
11,COc1ccc(CC(=O)Nc2nnc3n2CCS3)cc1OC,1.78%
12,CCC(=O)c1ccc(OCC(=O)N(CC)CC2COc3ccccc3O2)cc1 (centres undefined),3.24%
13,COC(=O)CNS(=O)(=O)c1ccc(Cc2ccc(S(=O)(=O)NCC(=O)OC)cc2)cc1,2.26%
14,O=C(CSc1ncc(CO)n1Cc1ccc(F)cc1)NCc1ccco1,1.99%
15,COc1ccc(C(=O)CSc2c(C(C)C)cnc3c2c(=O)n(C)c(=O)n3C)cc1,2.45%
16,CCOc1ccc(C(O)Cn2c(=N)n(CCN3CCCCC3)c3ccccc32)cc1 (centres undefined),0.859%
17,COc1ccc(OCC(O)CNCCNc2nccc(C(F)(F)F)n2)cc1 (centres undefined),1.81%
18,CCOc1ccccc1CNC(=O)C1CCCN(S(=O)(=O)c2ccc3c(ccn3C)c2)C1 (centres undefined),4.08%
19,O=C(C1CCC(Cn2c(=O)c3sccc3n(Cc3ccccc3F)c2=O)CC1)N1CCCCC1 (centres undefined),1.57%
20,CCc1nccn1S(=O)(=O)c1cc(Br)ccc1Br,-0.03%
21,Cc1ccc(Cl)cc1N(C)C(=O)Cn1nc(Cc2cccnc2)c2ccccc2c1=O,3.19%
22,CCOC(=O)c1c(NC(=O)/C(C#N)=C/c2ccccc2)sc2c1CCC2,0.119%
23,CC1(c2ccc3ccccc3c2)NC(=O)N(CC(N)=O)C1=O (centres undefined),3.93%

row,SMILES,activation
1,CCN(CC(=O)Nc1ccc2c(c1)OCO2)S(=O)(=O)c1ccccc1,2.93%
2,Cc1ccc(O)c(/C=N/NC(=O)COc2ccc3c(C)cc(=O)oc3c2)c1,3.75%
3,Cc1cc(OCCN2CCCC2)ccc1C(C)C,2.99%
4,O=C(O)c1c(CNCc2cccc(F)c2)c2ccccc2n1Cc1ccccc1,-1.09%
5,Cc1ccc(NC(=O)Cn2c(=O)n(-c3ccccc3)c(=O)c3c4c(sc32)CCCC4)cc1,4.64%
6,COc1ccc(C(=O)C2CCCN(Cc3cccn3-c3ccccn3)C2)c(C)c1 (centres undefined),34% (active)
7,COc1ccc(OC)c(NC(=O)CSC2=Nc3ccccc3C3=NC(CC(=O)NCCc4ccccc4)C(=O)N23)c1 (centres undefined),1.84%
8,COc1ccc(CCNc2nc(-c3ccc(Cl)cc3)cc(C(F)(F)F)n2)cc1OC,7.69%
9,CCc1ccc(NC(=O)CN2CCC(C(=O)c3ccc(OC)cc3)CC2)cc1,2.75%
10,Cc1ccc2nc(N3C(=O)C(O)=C(C(=O)c4ccco4)C3c3cccc(O)c3)sc2c1 (centres undefined),7.96%
11,Cc1cccc(NC(=O)CN(c2ccc(C(C)C)cc2)S(=O)(=O)c2c(C)nn(C)c2C)c1C,3.58%
12,Cc1ccc(CN2CCC(CNC(=O)c3cnn(-c4ccc(C)cc4)c3C3CCN(C(=O)OC(C)(C)C)CC3)CC2)cc1,33.1% (active)
13,O=C(Nc1ccccc1)N1CCN(C2c3ccccc3-c3ccccc32)CC1,35.4% (active)
14,CC(CCc1ccccc1)NC(=O)COC(=O)c1ccc(F)cc1 (centres undefined),10.8%
15,CCOc1ccc(CNC(=O)c2ccc3c(c2)nnn3C2CCCC2)cc1,1.9%
16,Cc1cccc(OCCSc2nc3ccc(NC(=O)COc4ccccc4C)cc3s2)c1,14.8%
17,N#C/C(=C/c1ccc(N2CCOCC2)o1)C(=O)N1CCOCC1,51.4% (active)
18,Cc1ccccc1OCC(=O)Nc1c(C(=O)Nc2ccccc2F)oc2ccccc12,20.7%
19,CC(C)N(Cc1ccccc1)C(=S)Nc1ccc(OC(F)F)cc1,15.8%
20,N#Cc1c(-c2ccccc2)nc(SCc2cccc(C(F)(F)F)c2)[nH]c1=O,42.4% (active)
21,CCN(CC)c1ccc(NC(=O)CN2C(=O)c3cccnc3Oc3ccc(Cl)cc32)c(C)c1,1.12%
22,CCCn1c(C)cc(/C=C(\C#N)C(=O)OCC(=O)N(C)c2c(N)n(Cc3ccccc3)c(=O)[nH]c2=O)c1C,1.98%
23,CSc1ccccc1-c1nnc(NC(=O)c2ccc3c(c2)OCCO3)o1,0.0799%

row,SMILES,activation
1,COc1cccc2c1cc1c(=O)n(CC(=O)N3CCN(c4cccc(Cl)c4)CC3)nc(C)n12,-0.0969%
2,CCC(=O)N1CCc2cc(Br)cc(S(=O)(=O)Nc3ccc(C)cc3C)c21,0.918%
3,Cc1ccc(O)c(NC(=O)CCS(=O)(=O)c2nc(-c3ccc4c(c3)OCO4)cc(C(F)(F)F)n2)c1,5.29%
4,O=C(Cc1ccc(Cl)cc1)NC(=S)Nc1ccccc1O,35.4% (active)
5,Cc1ccc(C(=O)Nc2sc(Cc3ccc4c(c3)OCO4)c(C)c2C(N)=O)cc1,-1%
6,Cc1ccc2c(=O)cc(C(=O)Nc3sc4c(c3C(=O)NCc3cccnc3)CCCC4)oc2c1,1.62%
7,O=S(=O)(c1ccc(Cl)cc1)c1nnn2c1nc(NC1CCCC1)c1sccc12,-0.225%
8,C=CCSc1nnc(N2C(=O)C(O)=C(C(=O)c3ccco3)C2c2ccc(F)cc2)s1 (centres undefined),54.8% (active)
9,Cc1cccc(C(=O)Nc2ccc(-c3nc4ccccc4s3)c(C)c2)c1,6.34%
10,Cc1ccc(S(=O)(=O)c2c(Nc3cccc(Cl)c3)sc(C(=O)c3ccc4c(c3)OCO4)c2N)cc1,61.9% (active)
11,CCOC(=O)CN1C(C(=O)c2ccccc2)=C(OC(=O)C(C)(C)C)c2ccccc2S1(=O)=O,2.02%
12,CCOc1ccc(CNC(=O)C2CCCN(S(=O)(=O)N(CC)c3ccc(OCC)cc3)C2)cc1 (centres undefined),-0.432%
13,CCCCOC(=O)/C(C#N)=C/c1ccc(-c2cccc(C(F)(F)F)c2)o1,6.87%
14,COc1ccc(OC)c(NC(=O)CSC2=Nc3ccccc3C3=NC(CC(=O)NCc4ccc(F)cc4)C(=O)N23)c1 (centres undefined),-0.058%
15,Cc1ccc(Cl)cc1NC(=O)C(C)n1nnc2sc(-c3ccccc3)cc2c1=O (centres undefined),-0.45%
16,CCOc1ccc(Br)cc1CSC(=N)N,21.9%
17,CC1=CC2=NC(=O)/C(=C/c3coc4ccccc4c3=O)C(=N)N2O1,227% (active)
18,CCOC(=O)C1CCN(Cc2ccc(-c3ccccc3)cc2)CC1,5.56%
19,Cc1c(CCO)sc[n+]1CC(=O)OC12CC3CC(CC(C3)C1)C2,2.73%
20,CCOc1ccccc1NC(=O)C1=C(C)Nc2ncnn2C1c1ccc(NC(C)=O)cc1 (centres undefined),1.04%
